Results on 50 compounds are retold here after PubChem BioAssay AID1851 (National Center for Advancing Translational Sciences (NCATS), 2009).

Where “and” joins values, the source holds several entries; their conditions need not be identical. Identical values can stand only once. In all, about 16,000 compounds went through this assay and about 5,700 (36%) were called active. Another 24% or so got no clear call; they are omitted. The list shows a part of the results. Values without a mark were called inactive. The call rests on the fitted dose curve; in most records, active means well fitted curve in the direction sought with a large enough effect; inconclusive means small, poorly fitted or top-dose-only effect, or effect the other way; inactive means no such curve, though single readings can be large or run the other way.
On the % scale 0 is the no-effect control and ±100 the full control effect.

For the assay, the target named is Cytochrome P450 1A2 (Homo sapiens) (UniProt P05177). Nature of the assay: Cytochrome panel assay with activity outcomes. The note with it: recombinant CYP, pro-luciferin dealkylation, luminescence, p450-cyp1a2; series mostly up to 57.1 µM; activity, negative = inhibition: at the top concentration.
Cytochrome P450 1A2 (Homo sapiens), sequence (P05177 whole entry, looked up): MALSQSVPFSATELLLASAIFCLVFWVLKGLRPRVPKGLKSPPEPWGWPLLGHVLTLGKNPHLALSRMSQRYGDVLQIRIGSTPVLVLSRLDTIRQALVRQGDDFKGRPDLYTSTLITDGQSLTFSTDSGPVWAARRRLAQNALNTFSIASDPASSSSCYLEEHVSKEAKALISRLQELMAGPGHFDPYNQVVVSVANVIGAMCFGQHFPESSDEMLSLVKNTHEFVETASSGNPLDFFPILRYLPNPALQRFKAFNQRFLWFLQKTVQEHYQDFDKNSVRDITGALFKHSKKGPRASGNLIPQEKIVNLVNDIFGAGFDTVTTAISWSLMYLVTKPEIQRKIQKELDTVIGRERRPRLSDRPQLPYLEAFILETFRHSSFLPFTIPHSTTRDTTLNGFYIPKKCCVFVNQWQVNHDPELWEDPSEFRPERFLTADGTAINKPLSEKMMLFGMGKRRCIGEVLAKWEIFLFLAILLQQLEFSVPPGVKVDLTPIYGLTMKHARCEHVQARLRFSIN
For the compound `Cc1cc(Cc2cc(Cc3cc(C)cc(C(C)(C)C)c3O)c(C)cc2C)c(O)c(C(C)(C)C)c1`, the activity, negative = inhibition was -17.1% [at 2.29 µM].
For `COc1ccc(-c2cc([C@H](O)[C@@H]3CCCCN3)c3ccccc3n2)cc1`, the activity, negative = inhibition was -11% [at 2.29 µM].
Same read-out and setting: in the case of `COC(=O)[C@@H]1CC[C@H](C)[C@@H](c2ccc(C)cc2)N1C(=O)c1ccc(/C=N\OC[C@@H](O)[C@H]2O[C@H]3OC(C)(C)O[C@H]3[C@@H]2O)cc1` it was -5.97% [at 11.4 µM]; in that of `COc1ccc(NC(=O)N2CC3(CCN(C(=O)c4csnn4)CC3)C2)cc1`, 2.39%.
The AC50 is the concentration at which the activity in the assay is half-maximal. `CCCCC(=O)Nc1nnc(SCC(=O)NC2CCCC2)s1`: the “activity, negative = inhibition” value is -12.6%.
Take `Cn1c(SCC(=O)c2ccc3c(c2)Cc2ccccc2-3)nnc1-c1ccccc1`: the AC50 was 6.31 µM (active).
Consider `CC(C)N(CCC(=O)c1ccc2ccccc2c1)Cc1ccccc1`, for which the AC50 is 3.98 µM (active).
On to `Cc1ccc(SCc2ccc(C(=O)NCc3ccncc3)cc2)cc1`, for which the half-maximal activity concentration (AC50) was 0.355 µM (active).
As for `COc1ccc(NC(=O)CSC2=NC(=O)CC(C)=N2)cc1`, the “activity, negative = inhibition” value is -13.5%.
Regarding `CN(C)c1ccc(-c2nccc(NCCN3CCOCC3)n2)cc1`, the AC50 is 1.26 µM (active).
Take `CCN(CC)CC#CCC(C)(c1ccccc1)c1ccccc1`: the “activity, negative = inhibition” value is -22.5%.
Still for that read-out and setting: then `C[C@@H](C(=O)Nc1ccc2ccccc2c1)[C@@H]1C[C@@]1(C)[C@@H](NC(=O)Oc1ccc(F)cc1)c1ccccc1`, with -19.8%.
In the case of `COCCn1c(=O)c(-c2cc(F)cc(F)c2)nc2cnc(N3CCNCC3)nc21`, the AC50 is 6.31 µM (active).
As to `CC(O)(P(=O)(O)O)P(=O)(O)O`, the activity, negative = inhibition was -0.0229% [at 25.6 µM].
The same measure, in the same setting: then `CCn1c(C)[n+](CCCS(=O)(=O)[O-])c2cc(Cl)c(Cl)cc21`, with -7.03%; and `CCC(=O)NC(Nc1sc2c(c1C(=O)OC)CCCC2)(C(F)(F)F)C(F)(F)F`, with -5.11%; and `O=C(CN1CCCCC1)Nc1nnc(-c2ccc([N+](=O)[O-])cc2)s1`, with -14.5%.
Take `Cc1ccccc1-c1nc(NC2CC2)c2ccccc2n1`: the half-maximal activity concentration (AC50) is 0.501 µM (active).
As for `Nc1ncnc2c1ncn2CCCCC(=O)O`, the “activity, negative = inhibition” value is -3.15% [at 11.4 µM].
Same read-out and setting: in the case of `CCOc1cc(CNCCc2ccc(S(N)(=O)=O)cc2)ccc1OCc1ccc(Cl)cc1` it was -17%; in that of `Cc1ccc(OCC(=O)NNC(=O)c2cc3ccccc3o2)cc1`, -13.1%.
Consider `COc1cccc(-c2ccc3ncnc(NCc4ccc(OC)cc4OC)c3c2)c1`, for which the AC50 is 2.51 µM (active).
Still for that read-out and setting: then `O=S(=O)(NCc1cc(-c2ccc(Cl)cc2)no1)c1ccc(Cl)cc1`, with 8.91 µM (active).
Same read-out and setting: then `N=c1sc2ccccc2n1CCS` (tested in a mixture with another compound), with 1 µM (active).
Regarding `CC(C)CO/N=C1/C[C@@H](O)[C@@H](O)[C@@H]2[C@H]3C(=O)N(c4ccc(F)cc4F)C(=O)[C@@H]3CC[C@@H]12`, the activity, negative = inhibition is -0.174% [at 11.4 µM].
For the compound `Cc1ccc2c(CC(=O)OCc3cc(=O)n4c(n3)sc3ccccc34)coc2c1`, the AC50 is 8.91 µM (active).
Same read-out and setting: then `O=c1cnc2cnc(N3CCNCC3)nc2n1Cc1ccc(F)cc1`, with 15.8 µM (active).
`CCOC(=O)c1c(NC(=O)CSc2nnc(C)s2)sc2c1CCCCC2`: the concentration at half-maximal activity (AC50) was 8.91 µM (active).
For the compound `CO[C@@H]1COC(=O)C/C=C\[C@@H](C)[C@@H]2C=C[C@H](O)[C@@H](COC(=O)CCC[C@H]1C)O2`, the activity, negative = inhibition was 1.73% [at 11.4 µM].
In the case of `CC1CCN(CCc2nc3cc(NC(=O)NC4CCCCC4)ccc3n2C)CC1`, the “activity, negative = inhibition” value was 3.24%.
As to `CC(C)CCn1c(Oc2ccccc2Cl)nc2c1c(=O)n(C)c(=O)n2C`, the AC50 was 14.1 µM (active).
Same read-out and setting: then `CCN(CC)CCC[C@H](C)Nc1c2ccc(Cl)cc2nc2ccc(OC)cc12`, with 2 µM (active) and 1 µM (active).
On to `CC(=O)Nc1ccc(Nc2ncnc3c2cnn3-c2ccccc2)cc1`, for which the “activity, negative = inhibition” value was -19%.
On the same count and under the same terms, in the case of `CN(Cc1ccco1)c1cc(-c2ccoc2)ncn1` it was -19.3%.
On to `c1cncc(-c2cncnc2NCc2cccs2)c1`, for which the AC50 was 0.316 µM (active).
Regarding `Cc1noc(C)c1C(=O)N1CCC2(CCCN(C(=O)Nc3ccccc3)C2)CC1`, the AC50 was 12.6 µM (active).
Same read-out and setting: then `Cc1nc2ccc(NC(=O)Nc3ccnc4cccnc34)cc2o1`, with 1 µM (active); and `CC(C)NC[C@H](O)COc1cccc2ccccc12`, with 0.2 µM (active).
Take `CC(=O)NCCNc1ncnc2ccc(-c3ccoc3)cc12`: the AC50 is 12.6 µM (active).
The same measure, in the same setting: then `Cc1ccc2nc(NC(=O)COC(=O)CSc3nc(C)cc(C)n3)sc2c1`, with 0.891 µM (active).
Turning to `COc1ccc(CNC(=O)CN(CC2CCCO2)C(=O)CNS(=O)(=O)c2ccccc2)cc1` (stereo not given), the “activity, negative = inhibition” value is -14.5%.
On to `O/N=C/c1cc(Cl)ccc1OCc1cccc2ccccc12`, for which the AC50 was 0.112 µM (active).
On the same count and under the same terms, in the case of `O=C(N/N=C/c1cccnc1)c1ccc([N+](=O)[O-])cc1` it was 5.01 µM (active).
Turning to `CC(C)(C)c1nc(SCC(=O)Nc2ccc(N3CCOCC3)cc2)c2ccccc2n1`, the “activity, negative = inhibition” value is -25.2%.
Same read-out and setting: then `Cc1ccccc1C1C(C#N)=C2N=C(N)c3c(sc4c3CCCCC4)N2C2=C1C(=O)CC(C)(C)C2` (stereo not given), with -4.46%.
In the case of `O=C(O)/C(=C\c1ccc(O)cc1)c1cccc2ccccc12`, the activity, negative = inhibition is -10.8% [at 11.4 µM].
On the same count and under the same terms, then `O=C(NCC1CCCO1)c1ccc(CS(=O)(=O)Cc2ccc(F)cc2)o1` (stereo not given), with -11.4%; and `C/C(=C/C(=O)NCc1ccccc1)C(=O)O`, with -3.03%.
As to `CC(=O)N1CCC2(CC1)CN(Cc1ccccc1)C2`, the “activity, negative = inhibition” value is 3.64%.
On the same count and under the same terms, then `N#Cc1cccc(NC(=O)N2CC[C@@]3(CCCN(C(=O)c4ccncc4)C3)C2)c1`, with -17.2%.
